Assay results reported in PubChem BioAssay (NCI).
The panel holds about 79,000 compounds, 15% with a hit somewhere; the sample as a whole holds those more often. Cut-off read from the data, not from the text of the source: active = growth inhibition above about 70%; inactive = the rest.

Columns and labels:
[1] = NCI Yeast Anticancer Drug Screen. Data for the rad50 strain (AID 155);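 note: 0% = growth of vehicle-only cultures of the same strain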; settings: S. cerevisiae rad50 strain growth inhibition; at 50.0 µM; active compounds read high
How it was run: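 Cells are treated with compound, grown, and their growth is then scored against vehicle-only cultures of the same repair-deficient yeast strain.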

[2] = NCI Yeast Anticancer Drug Screen. Data for the mec2-1 strain (AID 157); settings: S. cerevisiae mec2-1 strain, at 50.0 µM, active compounds read high
How it was run: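 Each compound was tested on mec2-1 yeast, a strain altered in DNA damage repair or cell cycle control. Growth inhibition is reported relative to vehicle.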

[3] = NCI Yeast Anticancer Drug Screen. Data for the sgs1 mgt1 strain (AID 161);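 note: 0% = growth of cultures given vehicle only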; settings: S. cerevisiae sgs1 mgt1 strain, at 50.0 µM, active compounds read high
How it was run: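 Inhibition of yeast growth, normalised to vehicle-treated controls, is reported for a strain bearing genetic alterations in DNA damage repair.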

[4] = NCI Yeast Anticancer Drug Screen. Data for the cln2 rad14 strain (AID 165);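 note: 0% = growth equal to vehicle treated cultures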; settings: S. cerevisiae cln2 rad14 strain, at 50.0 µM, active compounds read high
How it was run: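 Test compounds were added to cln2 rad14 yeast cultures; inhibition of growth was then determined by comparison with vehicle treatment.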

[5] = NCI Yeast Anticancer Drug Screen. Data for the bub3 strain (AID 167); settings: S. cerevisiae bub3 mutant strain, at 50.0 µM, active compounds read high
How it was run: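 Part of a panel of yeast mutants defective in DNA damage repair or cell cycle regulation. Each strain is grown with compound, and inhibition is calculated relative to solvent-treated cultures.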

[6] = NCI Yeast Anticancer Drug Screen. Data for the mlh1 rad18 strain (AID 175); settings: S. cerevisiae mlh1 rad18 strain growth inhibition; at 50.0 µM; active compounds read high
How it was run: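 Inhibition values reflect reduced growth of mutant yeast versus vehicle-treated controls following compound exposure; the mutations affect DNA damage repair.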

Measured: growth inhibition

Cc1ccc(S(=O)(=O)NNC(=O)c2ccc[nH]2)cc1
inactive: [1] -1.5% | [2] -24.2% | [3] -7.85% | [4] 7.65% | [5] 9.9% | [6] 6.35%

O=C(CN(Cc1ccccc1)Cc1ccccc1)C(O)C1OC(c2ccccc2)OCC1O (stereo not given)
inactive: [1] 1.45% | [2] -5.55% | [3] -2.3% | [4] -4.5% | [5] -1.65% | [6] -4.1%

CNc1c(F)cc(C#N)cc1F
inactive: [1] 12.1% | [2] 11.1% | [3] 1.75% | [4] 3.8% | [5] 0.75% | [6] 10.8%

COc1ccc2ccc3nonc3c2c1
inactive: [1] 17.1% | [2] 4.7% | [3] 9% | [4] -40.5% | [5] 6.4% | [6] 1.45%

c1ccc(C23c4ccccc4C2c2ccccc23)cc1 (stereo not given)
inactive: [1] 14.3% | [2] 11.9% | [3] 22.2% | [4] 10.2% | [5] 18.3% | [6] 13.9%

O=C(Nc1nc(=S)[nH][nH]1)C(=O)C(c1cnc2ccc([N+](=O)[O-])cc2n1)[N+](=O)[O-] (stereo not given)
inactive: [1] -4.5% | [2] -26% | [3] -14.3% | [4] 7.9% | [5] -0.6% | [6] 3.2%

Cc1cc(Cl)cc(CN(Cc2ccccc2)Cc2cc(Cl)cc(C)c2O)c1O
inactive: [1] 1.3% | [2] -3.55% | [3] 18.2% | [4] 25.7% | [5] 2% | [6] -6.8%

O=C(O)CCCCCCCCC(=O)c1cc(O)ccc1O
inactive: [1] -5.3% | [2] 42.1% | [3] 35.7% | [4] -7.25% | [5] 20.4% | [6] 7.9%

CC1=CC(=O)c2cc(C)ccc2C1=O
inactive: [1] 6.1% | [2] -15% | [3] -8.35% | [4] -32.5% | [5] -2.95% | [6] -3.25%

Cn1c(N)c(C(=O)/C=C/c2ccccc2)c(=O)n(C)c1=O
inactive: [1] 11.4% | [2] -17.5% | [3] 17.9% | [4] 17.1% | [5] -3.85% | [6] 5.8%

CCOC(=O)Nc1nc2ccn(C)c2s1
inactive: [1] 6.3% | [2] -6.9% | [3] 2.15% | [4] -6.4% | [5] 4.6% | [6] -8%

C(=C\c1ncc(-c2ccccc2)cc1-c1ccccc1)/c1ccccc1
inactive: [1] -12.3% | [2] -20.8% | [3] 5.8% | [4] -6.8% | [5] 0.75% | [6] -1.9%

CCC1C(=O)OCc2c1cc1n(c2=O)CCC12OCCO2 (stereo not given)
inactive: [1] 0.1% | [2] -15.1% | [3] -36.8% | [4] -17.6% | [5] -23.8% | [6] -15.6%

COc1cc(C2C(C(C)=O)=C(C)Oc3cc4c(cc32)OCO4)cc(OC)c1O (stereo not given)
inactive: [1] 21.1% | [2] 2.5% | [3] -0.25% | [4] 4.15% | [5] 10.1% | [6] 35.5%

O=[N+]([O-])c1ccc(C=NCCO)cc1
inactive: [1] 8.75% | [2] 8.55% | [3] 3.7% | [4] -1% | [5] 9.2% | [6] -5.4%

O=C(Nc1ccc([N+](=O)[O-])c2c1C(=O)c1ccccc1C2=O)c1ccccc1
inactive: [1] -7.7% | [2] -12.1% | [3] -5.95% | [4] -43.4% | [5] 10.1% | [6] -2.9%

C/C(=N\NC(N)=O)C(C)(C)O
inactive: [1] 26.8% | [2] 16.9% | [3] 7.7% | [4] 12.4% | [5] 11.5% | [6] 13.6%

CC[C@@]1(C)CCC2c3ccc(O)cc3CC[C@H]2C1C (stereo not given in full)
inactive: [1] -2.1% | [2] -9.1% | [3] 21.4% | [4] 42.6% | [5] -8.75% | [6] -6.6%

CC(C)(C)c1ccc(O)c(C(=O)O)c1
inactive: [1] 3.55% | [2] -0.95% | [3] -5.8% | [4] -4% | [5] -35.1% | [6] -23.2%

O=C(CN1CCCc2ccccc21)c1ccccc1
inactive: [1] 6.75% | [2] 6.7% | [3] 4.55% | [4] 10.3% | [5] 19% | [6] 10.4%

OC(CCl)CN1CCN(CC(O)CCl)CC1 (stereo not given)
inactive: [1] -3.05% | [2] 12.3% | [3] 2.55% | [4] 13.5% | [5] -9.55% | [6] -24.8%

CC1OC(OC2C(OC(=O)[C@]34CCC(C)(C)C[C@H]3C3=CC[C@@H]5[C@@]6(C)CC[C@H](OC7OC(CO)C(O)C(O)C7OC7OC(CO)C(O)C(O)C7O)C(C)(C)[C@@H]6CC[C@@]5(C)[C@]3(C)CC4)OCC(O)C2O)C(O)C(O)C1OC1OCC(O)C(O)C1O (stereo not given in full)
inactive: [1] -24.8% | [2] -41.2% | [3] -44.5% | [4] -33.8% | [5] -32.8% | [6] -23.1%

Cc1ccc(S(=O)(=O)OCCN(CCOS(=O)(=O)c2ccc(C)cc2)c2cccc(Cl)c2)cc1
inactive: [1] 14.1% | [2] 2.35% | [3] 4.65% | [4] 19% | [5] -4.45% | [6] 29.9%

CCc1ccccc1NOC
inactive: [1] 7.65% | [2] -1.9% | [3] -1.05% | [4] -7.15% | [5] 8.45% | [6] 9.65%

Cn1cnc2c(Oc3ccc(Cl)cc3)ncnc21
inactive: [1] -7.35% | [2] -14.5% | [3] 5.25% | [4] 8.85% | [5] -22.7% | [6] 5.5%

CCCC(=O)c1ccc(O)cc1
inactive: [1] 4.65% | [2] 3.45% | [3] -6.2% | [4] -12.6% | [5] 4.05% | [6] 0.2%

CCNC(=O)NCC
inactive: [1] -16.4% | [2] -19.4% | [3] -32.7% | [4] -29.2% | [5] -2% | [6] -3.4%

CCOC(=O)c1cc(C)nc(Cl)c1C#N
inactive: [1] 6.3% | [2] 12.8% | [3] 7.9% | [4] 13.7% | [5] 21.1% | [6] 12.4%

COC(=O)C1CCCCC1C(=O)OC (stereo not given)
inactive: [1] -11.1% | [2] -14% | [3] 0.85% | [4] -16.6% | [5] -5.3% | [6] 6%

COC(=O)C(C(=O)C(=O)Nc1cccc(O)c1)c1nc2ccc(Cl)cc2[nH]c1=O (stereo not given)
inactive: [1] -19% | [2] -3.95% | [3] -41.3% | [4] 2.55% | [5] -8.65% | [6] -13.9%

N#C/C(C(=N)c1ccccc1)=C1\SS/C(=C(\C#N)C(=N)c2ccccc2)S1
inactive: [1] 7.2% | [2] 2.35% | [3] 7.6% | [4] 23.7% | [5] 3.7% | [6] -4.45%

CCCCOC(=O)NC(=O)c1cn(CCSCCOC(=O)NCCCCCCNC(=O)OCCSCCn2cc(C(=O)NC(=O)OCCCC)c(=O)[nH]c2=O)c(=O)[nH]c1=O
inactive: [1] -15.2% | [2] -12.5% | [3] -9.55% | [4] 2.15% | [5] -15.9% | [6] -15.4%

CC1(C)OCC2OC(n3cnc4c(N)nc(Cl)nc43)C(OS(C)(=O)=O)C2O1 (stereo not given)
inactive: [1] 3.75% | [2] 16.9% | [3] -13.2% | [4] 8.7% | [5] 4.15% | [6] 30%

COc1ccc(-n2c(N)c(C#N)c(C#N)c2-c2cccc([N+](=O)[O-])c2)cc1
inactive: [1] 6% | [2] 9.75% | [3] -62.8% | [4] -3.1% | [5] -18.9% | [6] -48.5%

CCCc1c(Cl)nc(Cl)nc1Cl
inactive: [1] -8.75% | [2] 26.8% | [3] 11.8% | [4] -54.8% | [5] 5.2% | [6] -22.4%

COc1ccc(NC(=S)N(CCC#N)C2CCCCC2)cc1
inactive: [1] -1.1% | [2] -24.3% | [3] -3% | [4] 16.8% | [5] -1.5% | [6] -4.05%

CSc1ncc(CO)c(Nc2ccc(F)cc2)n1
inactive: [1] -12.7% | [2] 8.7% | [3] -16.4% | [4] -20% | [5] -14.9% | [6] -23.4%

CCC(c1ccccc1)c1cc(C(C)(C)C)cc(C(C)(C)C)c1O (stereo not given)
inactive: [1] 31.9% | [2] -36% | [3] -15.4% | [4] -2.25% | [5] 25.4% | [6] 0.95%

O=Cc1ccc(-c2cccc([N+](=O)[O-])c2)s1
inactive: [1] 4.9% | [2] 6.1% | [3] -14.1% | [4] 19.9% | [5] 6.1% | [6] 1.85%

COC(=O)NC(S(=O)(=O)O)S(=O)(=O)O
inactive: [1] 6.2% | [2] 11.6% | [3] 0.85% | [4] 2.65% | [5] 16.5% | [6] 1.7%

CCCCNCCCC(C(=O)O)c1ccccc1 (stereo not given)
inactive: [1] 2.1% | [2] -3.4% | [3] 3.8% | [4] -10.3% | [6] 6.75%
